# Where “and” joins values, the source holds several entries; their conditions need not be identical. Identical values can stand only once. Inconclusive results are not listed. Calls of active or inactive are those of the source. Rule for the calls: active = hit-call score of the fitted dose curve at least 0.9, where 1 is the maximum; inconclusive = response in the unintended direction; inactive = score below 0.9.
# Tests used:
# [1] = molecular target: Cellular tumor antigen p53 (Homo sapiens) (UniProt P04637); assay: TOX21_p53_BLA_p3_ratio: Tox21 HCT-116 p53 Agonism Beta-lactamase Assay, Ratio, Phase 3 (AID 2283596)
# Cellular tumor antigen p53 (Homo sapiens), sequence (P04637 whole entry, looked up): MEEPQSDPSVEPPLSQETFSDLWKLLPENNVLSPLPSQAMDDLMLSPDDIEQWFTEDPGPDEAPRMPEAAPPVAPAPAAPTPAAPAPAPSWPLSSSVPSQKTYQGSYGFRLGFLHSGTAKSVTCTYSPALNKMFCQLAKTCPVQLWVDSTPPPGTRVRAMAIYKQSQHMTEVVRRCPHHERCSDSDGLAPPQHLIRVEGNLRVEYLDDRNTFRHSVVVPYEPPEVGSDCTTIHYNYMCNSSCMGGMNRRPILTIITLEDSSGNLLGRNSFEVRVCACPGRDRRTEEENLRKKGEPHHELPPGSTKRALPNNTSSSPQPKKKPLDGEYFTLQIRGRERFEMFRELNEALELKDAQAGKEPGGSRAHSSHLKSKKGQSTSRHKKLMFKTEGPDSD
# How it was run: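 Cells were seeded at 4000/well, rested 5 h at 37C, then dosed with DMSO compound solutions (217-fold dilution) for 16 h. CCF4-AM substrate was loaded for 2 h at room temperature, and the 460/530 nm emission ratio was fitted for gain of signal versus DMSO.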
# [2] = TOX21_p53_BLA_p4_viability: Viability Assessment in the Tox21 HCT-116 p53 Agonism Beta-lactamase Assay, Phase 4 (AID 2283597);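 note: hits lower the luminescence signal meaning cytotoxicity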
# How it was run: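 In this multiplexed secondary endpoint, HCT116 cells (4000 per well, compound at 5 h, 16 h treatment) received CellTiter-Glo after the beta-lactamase read. Luminescence after 30 min RT reflects ATP, and falling signal marks cytotoxicity.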
# [3] = molecular target: Cellular tumor antigen p53 (Homo sapiens) (UniProt P04637); assay: TOX21_p53_BLA_p5_ratio: Tox21 HCT-116 p53 Agonism Beta-lactamase Assay, Ratio, Phase 5 (AID 2283599)
# How it was run: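 Beta-lactamase reporter ratio (blue 460 nm over green 530 nm, 405 nm excitation) after 2 h CCF4-AM loading, in HCT-116 cells exposed 16 h at 37 C to compounds pinned at 217-fold dilution. Increases relative to DMSO baseline scored.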
# [4] = molecular target: Cellular tumor antigen p53 (Homo sapiens) (UniProt P04637); assay: TOX21_p53_BLA_p4_ratio: Tox21 HCT-116 p53 Agonism Beta-lactamase Assay, Ratio, Phase 4 (AID 2283601)
# How it was run: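 Signal is the blue/green (460nm/530nm) ratio of cleaved versus uncleaved CCF4-AM substrate, read after 2 h substrate loading. Cells were HCT116 carrying the p53-responsive beta-lactamase reporter, dosed 16 h at 37C, 5% CO2; CellTiter-Glo measured in parallel.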
# [5] = TOX21_p53_BLA_p5_viability: Viability Assessment in the Tox21 HCT-116 p53 Agonism Beta-lactamase Assay, Phase 5 (AID 2283600)
# How it was run: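 Here cell health was gauged by ATP levels in wells holding 4000 cells, each treated 16 h with DMSO-delivered compounds at 217-fold dilution; reduced luminescence marked toxicity.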
# [6] = Tanguay_ZF_120hpf_MORT_legacy: (Legacy) Oregon State University Tanguay Lab 120 Hour Post-fertilization zebrafish Assay for Mortality (AID 2283633)
# How it was run: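 Single dechorionated Tropical 5D embryos were held with test chemical (0.64% DMSO final) from 6 to 120 hpf at 28C under foil. Deaths at 24 or 120 hpf were recorded as binary calls, analysed for increase over DMSO controls.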
# [7] = Tanguay_ZF_120hpf_YSE_legacy: (Legacy) Oregon State University Tanguay Lab 120 Hour Post-fertilization zebrafish Assay for Yolk Sac Edema (AID 2283634)
# Description: Tanguay_ZF_120hpf_legacy is a whole embryo, multiplexed endpoint assay using zebrafish larvae exposed for 120 hours post fertilization on a 96-well plate.Tanguay_ZF_120hpf_YSE_legacy is one of one assay component(s) measured or calculated from the Tanguay_ZF_120hpf_legacy assay. It is designed to make measurements of zebrafish development as detected with brightfield microscopy of developing zebrafish embryos.Data from the assay component Tanguay_ZF_120hpf_YSE_legacy was analyzed into 1 assay endpoints. This assay endpoint, Tanguay_ZF_120hpf_YSE_legacy, was analyzed in the positive analysis fitting direction relative to DMSO as the negative control and baseline of activity. […]
# Zebrafish husbandry: Tropical 5D wild-type adult zebrafish were housed in at an approximate density of 1000 per 100 gallon tank at the Sinnhuber Aquatic Research Laboratory, Oregon State University, Corvallis, OR. […] At 24 hpf, embryos were assessed for photomotor response using a custom photomotor response analysis tool (PRAT) and for developmental toxicity endpoints (MO24: mortality at 24 hpf, DP: developmental progression, SM: spontaneous movement, and NC: notochord distortion). At 120 hpf, locomotor activity was measured using Viewpoint Zebralab and assessed for 18 endpoints. […] If mortality occurred for an embryo (at either 24 or 120 hpf), the non-mortality endpoints were not measured.
# [8] = Tanguay_ZF_120hpf_AXIS_legacy: (Legacy) Oregon State University Tanguay Lab 120 Hour Post-fertilization zebrafish Assay for Body Axis Malformation (AID 2283635);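 note: potency for an increased fraction of larvae scored with body axis malformation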
# How it was run: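 Each dechorionated embryo was exposed alone from 6 hpf, with DMSO at 0.64% (vol/vol) and trimethyltin chloride 5 uM as positive control. Axis malformation was recorded at 120 hpf unless the embryo had died.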
# [9] = Tanguay_ZF_120hpf_EYE_legacy: (Legacy) Oregon State University Tanguay Lab 120 Hour Post-fertilization zebrafish Assay for Eye Malformation (AID 2283636);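 note: binary presence or absence of eye malformation scored by brightfield in 120 hpf larvae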
# How it was run: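 Binary brightfield scoring of eye defects at 120 hpf after static exposure from 6 hpf of single pronase-dechorionated wild-type embryos (28C, 0.64% DMSO). Non-mortality endpoints omitted where embryos died; fit vs DMSO.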
# [10] = Tanguay_ZF_120hpf_SNOU_legacy: (Legacy) Oregon State University Tanguay Lab 120 Hour Post-fertilization zebrafish Assay for Snout Malformation (AID 2283637)
# How it was run: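 Binary snout-malformation call at 120 hpf in wild-type 5D embryos, chorion removed by pronase, under static exposure from 6 hpf at 28C (0.64% DMSO). Embryos dying by 24 or 120 hpf excluded.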
structure (smiles),measurement,setting,value
O=C(CS)OCCOC(=O)CS,AC50,[1],39.3 µM (active)
same,outcome,[2],inactive
same,AC50,[3],58.3 µM (active)
same,AC50,[4],53.3 µM (active)
CCO/C=C1\N=C(c2ccccc2)OC1=O,outcome,[1],inactive
same,outcome,[2],inactive
same,outcome,[3],inactive
same,outcome,[4],inactive
c1ccc2[nH]cnc2c1,outcome,[1],inactive
same,outcome,[2],inactive
same,outcome,[3],inactive
same,outcome,[4],inactive
Cc1ncc[nH]1,outcome,[1],inactive
same,outcome,[2],inactive
same,outcome,[3],inactive
same,outcome,[4],inactive
CC(C)CCCCCCc1ccc(OCCOCCO)cc1,outcome,[1],inactive
same,outcome,[2],inactive
same,outcome,[3],inactive
same,outcome,[5],inactive
same,outcome,[4],inactive
COc1cc([C@@H]2c3cc4c(cc3[C@@H](O[C@@H]3O[C@@H]5CO[C@@H](C)O[C@H]5[C@H](O)[C@H]3O)[C@H]3COC(=O)[C@H]23)OCO4)cc(OC)c1O,AC50,[1],852 nM (active) and 3.18 µM (active)
same,outcome,[2],inactive
same,AC50,[3],2.56 µM (active) and 4.83 µM (active)
same,outcome,[5],inactive
same,AC50,[4],6.18 µM (active) and 1.98 µM (active)
CC(=O)C(C)O (stereo not given),outcome,[1],inactive
same,outcome,[2],inactive
same,outcome,[3],inactive
same,outcome,[4],inactive
CCCCCC(C=O)=Cc1ccccc1,outcome,[1],inactive
same,outcome,[2],inactive
same,outcome,[3],inactive
same,outcome,[4],inactive
CCN(CC)C(=O)N(CC)CC,outcome,[1],inactive
same,outcome,[2],inactive
same,outcome,[5],inactive
CCCCCCOC(=O)CCC,outcome,[1],inactive
same,outcome,[2],inactive
same,outcome,[3],inactive
same,outcome,[4],inactive
c1ccc(Oc2ccccc2)cc1,outcome,[1],inactive
same,outcome,[2],inactive
same,outcome,[3],inactive
same,outcome,[4],inactive
C=Cc1ccc(C)cc1,outcome,[1],inactive
same,outcome,[2],inactive
same,outcome,[3],inactive
same,outcome,[5],inactive
same,outcome,[4],inactive
COC(=O)c1ccc(C)cc1C1=NC(C)(C(C)C)C(=O)N1 (stereo not given) (tested in a mixture with another compound),outcome,[1],inactive
same,outcome,[2],inactive
same,outcome,[5],inactive
CCCCCC(C)=O,outcome,[1],inactive
same,outcome,[2],inactive
same,outcome,[3],inactive
same,outcome,[4],inactive
CN(C)C(=S)SC(=S)N(C)C,outcome,[1],inactive
same,outcome,[2],inactive
same,outcome,[3],inactive
same,outcome,[4],inactive
Brc1ccc(Br)c(Br)c1,outcome,[1],inactive
same,outcome,[2],inactive
same,outcome,[3],inactive
same,outcome,[5],inactive
same,outcome,[4],inactive
OCC#CCO,outcome,[1],inactive
same,outcome,[2],inactive
same,outcome,[3],inactive
same,outcome,[5],inactive
same,outcome,[4],inactive
CS(=O)(=O)OCCCCOS(C)(=O)=O,outcome,[1],inactive
same,outcome,[2],inactive
same,outcome,[3],inactive
same,outcome,[5],inactive
same,outcome,[4],inactive
same,outcome,[6],inactive
same,outcome,[7],inactive
same,AC50,[8],38.7 µM (active)
same,outcome,[9],inactive
same,outcome,[10],inactive
OCCCCC(O)CO (stereo not given),outcome,[1],inactive
same,outcome,[2],inactive
same,outcome,[3],inactive
same,outcome,[5],inactive
same,outcome,[4],inactive
COCCOCCOCCO,outcome,[1],inactive
same,outcome,[3],inactive
same,outcome,[5],inactive
same,outcome,[4],inactive
Nc1ccn([C@H]2CS[C@@H](CO)O2)c(=O)n1,outcome,[1],inactive
same,outcome,[3],inactive
same,outcome,[4],inactive
C[Si]1(C)O[Si](C)(C)O[Si](C)(C)O1,outcome,[1],inactive
same,outcome,[4],inactive
